PubChem BioAssay AID1159580 (chemical genetic matrix, 2015)
Several values for one entry are separate records, joined by “and”; a condition that tells them apart may be missing. Identical values can stand only once. Hit rate of the full screen: of about 5,500 compounds, about 2,000 (36%) were called active. About 18% were inconclusive and are not listed. Cut-off read from the data, not from the text of the source: active = normalized growth mostly below about 0.91 (no sharp cut-off); inconclusive = no clear call, values can overlap the other calls; inactive = mostly above about 0.92. This is one part of the list.

Experiment: chemical genetic growth profiling, strain panel (AID 1159580);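 note: tested at 20 µM; growth read once vehicle control cultures reached saturation at 30 °C; 1 = growth at the plate median or of vehicle wells; lower values mean less growth of the strain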
Conditions: S. cerevisiae deletion strains, growth OD

Measured: normalized growth

COc1cc2c(cc1OC)C(C)NCC2 (stereo unspecified)
inactive: locus YAL013W, strain DEP1, stronger effect = lower value 0.996 | locus YAL021C, strain ccr4, stronger effect = lower value 0.967 | locus YAL026C, strain drs2, stronger effect = lower value 0.959 | locus YAL030W, strain snc1, stronger effect = lower value 0.985 | locus YBL061C, strain skt5, stronger effect = lower value 0.97 | locus YBR009C, strain hhf1, stronger effect = lower value 0.965 | locus YBR021W, strain FUR4, stronger effect = lower value 0.995 | locus YBR023C, strain chs3, stronger effect = lower value 0.957 | locus YBR171W, strain sec66, stronger effect = lower value 0.958 | locus YBR229C, strain ROT2, stronger effect = lower value 0.995 | locus YBR231C, strain swc5, stronger effect = lower value 0.982 | locus YBR279W, strain paf1, stronger effect = lower value 0.989 | locus YCL011C, strain gbp2, stronger effect = lower value 0.979 | locus YCL016C, strain dcc1, stronger effect = lower value 1 | locus YCL029C, strain bik1, stronger effect = lower value 0.979 | locus YCL069W, strain vba3, stronger effect = lower value 0.962 | locus YCR088W, strain abp1, stronger effect = lower value 0.982 | locus YDL005C, strain med2, stronger effect = lower value 0.976 | locus YDL035C, strain GPR1, stronger effect = lower value 1 | locus YDL040C, strain nat1, stronger effect = lower value 0.984 | locus YDL074C, strain BRE1, stronger effect = lower value 1 | locus YDL101C, strain DUN1, stronger effect = lower value 0.996 | locus YDL185W, strain tfp1, stronger effect = lower value 0.986 | locus YDL192W, strain arf1, stronger effect = lower value 0.98 | locus YDR001C, strain nth1, stronger effect = lower value 0.988 | locus YDR069C, strain doa4, stronger effect = lower value 0.921 | locus YDR101C, strain arx1, stronger effect = lower value 0.979 | locus YDR137W, strain rgp1, stronger effect = lower value 0.977 | locus YDR150W, strain NUM1, stronger effect = lower value 1.01 | locus YDR159W, strain sac3, stronger effect = lower value 0.927 | locus YDR162C, strain NBP2, stronger effect = lower value 1.02 | locus YDR195W, strain ref2 0.963 | locus YDR297W, strain sur2, stronger effect = lower value 1 | locus YDR318W, strain mcm21, stronger effect = lower value 0.986 | locus YDR334W, strain swr1, stronger effect = lower value 0.951 | locus YDR335W, strain msn5, stronger effect = lower value 0.971 | locus YDR388W, stronger effect = lower value 0.978 | locus YDR392W, strain spt3, stronger effect = lower value 0.992 | locus YDR502C, strain sam2, stronger effect = lower value 0.981 | locus YEL003W, strain gim4, stronger effect = lower value 0.976 | locus YEL037C, strain rad23, stronger effect = lower value 0.968 | locus YEL061C, strain CIN8 (second series), stronger effect = lower value 0.966 | locus YEL061C, strain CIN8, stronger effect = lower value 0.995 | locus YER015W, strain faa2, stronger effect = lower value 0.976 | locus YER016W, strain bim1, stronger effect = lower value 0.983 | locus YER110C, stronger effect = lower value 0.963 | locus YER111C, strain swi4, stronger effect = lower value 0.959 | locus YER155C, strain BEM2 (second series), stronger effect = lower value 0.985 | locus YER155C, strain BEM2, stronger effect = lower value 0.99 | locus YER167W, strain BCK2, stronger effect = lower value 0.994 | locus YFR010W, strain ubp6, stronger effect = lower value 0.945 | locus YGL078C, strain dbp3, stronger effect = lower value 0.982 | locus YGL086W, strain mad1, stronger effect = lower value 0.982 | locus YGL167C, strain pmr1, stronger effect = lower value 0.969 | locus YGL173C, strain kem1, stronger effect = lower value 0.97 | locus YGL227W, strain vid30, stronger effect = lower value 0.985 | locus YGL240W, strain doc1, stronger effect = lower value 0.986 | locus YGL248W, strain PDE1, stronger effect = lower value 1 | locus YGL253W, strain hxk2, stronger effect = lower value 0.961 | locus YGR078C, strain PAC10, stronger effect = lower value 1.02 | locus YGR135W, strain pre9, stronger effect = lower value 0.959 | locus YGR252W, strain gcn5, stronger effect = lower value 0.996 | locus YHR013C, strain ard1, stronger effect = lower value 0.961 | locus YHR027C, strain rpn1, stronger effect = lower value 0.976 | locus YHR030C, strain SLT2, stronger effect = lower value 0.993 and 1.04 | locus YHR079C, strain IRE1 (second series), stronger effect = lower value 0.979 | locus YHR079C, strain IRE1, stronger effect = lower value 1.03 | locus YHR094C, strain hxt1, stronger effect = lower value 0.985 | locus YHR129C, strain ARP1, stronger effect = lower value 1 | locus YHR142W, strain chs7, stronger effect = lower value 0.988 | locus YHR200W, strain rpn10, stronger effect = lower value 0.98 | locus YIL066C, strain RNR3, stronger effect = lower value 1.02 | locus YIL073C, strain SPO22, stronger effect = lower value 1.02 | locus YIL125W, strain kgd1, stronger effect = lower value 0.981 | locus YIR030C, strain dcg1, stronger effect = lower value 0.976 | locus YJL092W, strain hpr5, stronger effect = lower value 0.936 | locus YJL095W, strain BCK1 (second series), stronger effect = lower value 0.969 | locus YJL095W, strain BCK1, stronger effect = lower value 1.02 and 0.99 | locus YJL115W, strain asf1, stronger effect = lower value 0.951 | locus YJL129C, strain trk1, stronger effect = lower value 0.948 | locus YJL134W, strain LCB3, stronger effect = lower value 0.988 | locus YJL154C, strain vps35, stronger effect = lower value 0.974 | locus YJL164C, strain tpk1, stronger effect = lower value 1.01 | locus YJL166W, strain qcr8, stronger effect = lower value 0.977 | locus YJL168C, strain set2, stronger effect = lower value 0.978 | locus YJL187C, strain SWE1 (second series), stronger effect = lower value 1.01 | locus YJL187C, strain SWE1, stronger effect = lower value 0.961 | locus YJR043C, strain POL32, stronger effect = lower value 1.02 | locus YJR066W, strain TOR1, stronger effect = lower value 0.966 | locus YJR075W, strain HOC1, stronger effect = lower value 1.02 | locus YKL009W, strain mrt4, stronger effect = lower value 0.984 | locus YKL068W, stronger effect = lower value 0.98 | locus YKL085W, strain MDH1 (second series), stronger effect = lower value 1.01 | locus YKL085W, strain MDH1, stronger effect = lower value 1.01 | locus YKL160W, strain elf1, stronger effect = lower value 1.01 | locus YKL190W, strain CNB1, stronger effect = lower value 1 | locus YKR001C, strain vps1, stronger effect = lower value 0.982 | locus YKR026C, strain gcn3, stronger effect = lower value 0.974 | locus YKR091W, strain srl3, stronger effect = lower value 0.987 | locus YLL001W, strain dnm1, stronger effect = lower value 0.977 | locus YLL026W, stronger effect = lower value 0.986 | locus YLL041C, strain sdh2, stronger effect = lower value 0.963 | locus YLR027C, strain aat2, stronger effect = lower value 0.966 | locus YLR039C, strain RIC1, stronger effect = lower value 1.02 | locus YLR058C, strain SHM2, stronger effect = lower value 0.996 | locus YLR102C, strain apc9, stronger effect = lower value 0.991 | locus YLR113W, strain HOG1, stronger effect = lower value 1.01 | locus YLR221C, strain rsa3, stronger effect = lower value 0.989 | locus YLR258W, strain gsy2, stronger effect = lower value 0.978 | locus YLR262C, strain YPT6 (second series), stronger effect = lower value 0.964 | locus YLR262C, strain YPT6, stronger effect = lower value 1.05 | locus YLR268W, strain sec22, stronger effect = lower value 0.987 | locus YLR320W, strain mms22, stronger effect = lower value 0.997 | locus YLR330W, strain CHS5, stronger effect = lower value 0.991 | locus YLR342W, strain FKS1 (second series), stronger effect = lower value 0.999 | locus YLR342W, strain FKS1, stronger effect = lower value 0.982 | locus YLR357W, strain rsc2, stronger effect = lower value 0.94 | locus YLR370C, strain arc18, stronger effect = lower value 0.955 | locus YLR371W, strain rom2, stronger effect = lower value 0.98 | locus YLR384C, strain iki3, stronger effect = lower value 0.996 | locus YLR418C, strain cdc73, stronger effect = lower value 0.98 | locus YML016C, strain PPZ1, stronger effect = lower value 0.988 | locus YML032C, strain rad52, stronger effect = lower value 0.978 | locus YML120C, strain ndi1, stronger effect = lower value 0.989 | locus YML124C, strain tub3, stronger effect = lower value 0.986 | locus YMR058W, strain fet3, stronger effect = lower value 0.972 | locus YMR078C, strain ctf18, stronger effect = lower value 0.981 | locus YMR125W, strain sto1, stronger effect = lower value 0.933 | locus YMR129W, stronger effect = lower value 0.985 | locus YMR205C, strain PFK2, stronger effect = lower value 0.989 | locus YMR223W, strain ubp8, stronger effect = lower value 0.977 | locus YMR231W, strain pep5, stronger effect = lower value 0.964 | locus YMR307W, strain GAS1, stronger effect = lower value 1.03 | locus YNL067W, strain RPL9B, stronger effect = lower value 1.02 | locus YNL071W, strain lat1, stronger effect = lower value 0.981 | locus YNL128W, strain TEP1, stronger effect = lower value 0.998 | locus YNL153C, strain GIM3, stronger effect = lower value 1.02 | locus YNL183C, strain NPR1, stronger effect = lower value 0.974 | locus YNL209W, strain ssb2, stronger effect = lower value 0.976 | locus YNL233W, strain BNI4, stronger effect = lower value 1.02 | locus YNL248C, strain rpa49, stronger effect = lower value 0.955 | locus YNL250W, strain rad50, stronger effect = lower value 0.972 | locus YNL271C, strain bni1, stronger effect = lower value 0.985 | locus YNL298W, strain CLA4, stronger effect = lower value 0.972 | locus YNL307C, strain MCK1, stronger effect = lower value 0.978 | locus YNL322C, strain KRE1 (second series), stronger effect = lower value 0.95 | locus YNR049C, strain mso1, stronger effect = lower value 0.952 | locus YNR052C, strain pop2, stronger effect = lower value 0.974 | locus YOL012C, strain htz1 0.939 | locus YOL147C, strain pex11, stronger effect = lower value 0.989 | locus YOR001W, strain rrp6, stronger effect = lower value 0.951 | locus YOR061W, strain CKA2, stronger effect = lower value 0.992 | locus YOR069W, strain VPS5, stronger effect = lower value 0.987 | locus YOR070C, strain gyp1, stronger effect = lower value 0.986 | locus YOR080W, strain dia2, stronger effect = lower value 0.982 | locus YOR083W, strain WHI5, stronger effect = lower value 1.02 | locus YOR106W, strain vam3, stronger effect = lower value 0.998 | locus YOR136W, strain idh2, stronger effect = lower value 0.976 | locus YOR144C, strain elg1, stronger effect = lower value 0.985 | locus YOR184W, strain ser1, stronger effect = lower value 0.998 | locus YOR231W, strain MKK1, stronger effect = lower value 1.02 | locus YOR265W, strain rbl2, stronger effect = lower value 0.977 | locus YOR270C, strain vph1, stronger effect = lower value 0.949 | locus YOR290C, strain snf2, stronger effect = lower value 0.997 | locus YOR316C, strain cot1, stronger effect = lower value 0.99 | locus YPL051W, strain arl3, stronger effect = lower value 0.972 | locus YPL078C, strain atp4, stronger effect = lower value 1 | locus YPL106C, strain sse1, stronger effect = lower value 0.957 | locus YPL240C, strain hsp82, stronger effect = lower value 0.964 | locus YPL241C, strain CIN2, stronger effect = lower value 1 | locus YPL256C, strain CLN2, stronger effect = lower value 1.03 | locus YPR119W, strain clb2, stronger effect = lower value 0.97 | locus YPR141C, strain kar3, stronger effect = lower value 0.987 | locus YPR163C, strain tif3, stronger effect = lower value 0.994 | locus YPR167C, strain met16, stronger effect = lower value 0.964 | strain wtn01, stronger effect = lower value 0.96
